Assay results taken from paper PMC4666376, “Characterisation of aptamer–target interactions by branched selection and high-throughput sequencing of SELEX pools”.

Each sequence was assayed against PAI-1 wild type, active (human, UniProt P05121 24-402) (assay: branched SELEX with high-throughput sequencing; PAI-1 immobilised on polyclonal anti-PAI-1 antibody; HBS (10 mM HEPES pH 7.4, 140 mM NaCl), 2 mM MgCl2, 2 mM CaCl2, 0.1% BSA; RNA pool 100 nM; PAI-1 captured on antibody-coated wells; 45 min; binding temperature not stated (PAI-1 capture at room temperature); high values mean tight binding). Conditions: protein: recombinant; tags: N-terminal His6; structured_RNA; 2'-F pyrimidines.
Chain of PAI-1 wild type, active (P05121 24-402): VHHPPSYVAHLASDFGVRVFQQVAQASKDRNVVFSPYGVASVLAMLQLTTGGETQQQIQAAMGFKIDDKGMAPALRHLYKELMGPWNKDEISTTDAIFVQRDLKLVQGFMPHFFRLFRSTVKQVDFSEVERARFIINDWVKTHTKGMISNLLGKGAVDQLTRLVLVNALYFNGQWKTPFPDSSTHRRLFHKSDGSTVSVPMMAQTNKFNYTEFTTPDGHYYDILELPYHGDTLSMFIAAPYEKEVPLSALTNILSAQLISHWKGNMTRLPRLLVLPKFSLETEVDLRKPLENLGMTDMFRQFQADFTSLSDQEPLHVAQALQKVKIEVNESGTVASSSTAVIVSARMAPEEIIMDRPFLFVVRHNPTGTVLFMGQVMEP
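Also: Pool frequency after one selection round with this target divided by frequency before selection.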

| Sequence | binding signal [enrichment factor] |
| --- | --- |
| GGGGCCACCAACGACAUUGCUGUGCUAAUCGGUCUUCCGACGCAUAUUCGAAUGUUGAUAUAAAUAGUGCCCAUGGAUC | 0.63 |
| GGGGCCACCAACGACAUUCUGGCCGUAGGACAAUAGUCCGAUCCAGAUAUAGAGUUGAUAUAAAUAGUGCCCAUGGAUC | 0.54 |
| GGGGCCACCAACGACAUUUGGCGAGAUGCCAUCUUUACCUUAAUAGGUAGUUCGUUGAUAUAAAUAGUGCCCAUGGAUC | 2.77 |
| GGGGCCACCAACGACAUUAAGUUCGUCCUCUUCCAAGAGAAGGGGUCUAUGCCGUUGAUAUAAAUAGUGCCCAUGGAUC | 5.35 |
| GGGGCCACCAACGACAUUGUAGCAUAAUCAACCUGCGACUGUCGUGUGAUAAGGUUGAUAUAAAUAGUGCCCAUGGAUC | 1.02 |
| GGGGCCACCAACGACAUUUAAGUUCGUCUCACUGACUCUGCAGUGAGUCUAAUGUUGAUAUAAAUAGUGCCCAUGGAUC | 7.58 |
| GGGGCCACCAACGACAUUCAGGCCGUAGGAUGUUAUAUCCGAUCCUGAUCUUCGUUGAUAUAAAUAGUGCCCAUGGAUC | 1.4 |
| GGGGCCACCAACGACAUUCUAAGUUCGUCCUACUUACUCUUGUAGGUCUGAAUGUUGAUAUAAAUAGUGCCCAUGGAUC | 16.4 |
| GGGGCCACCAACGACAUUGCGCGAAGCGCUUACGCGUGUUGAUCGAAUGUUGUUGAUAUAAAUAGUGCCCAUGGAUC | 1.4 |
| GGGGCCACCAACGACAUUGUCGUAGCCGGACUCCACCGGUGACCAAUGAGCGUUGAUAUAAAUAGUGCCCAUGGAUC | 0.57 |
| GGGGCCACCAACGACAUUACGUAGCUGGGUUUCACCAGCGAUUAGUUGUUGAUAUAAAUAGUGCCCAUGGAUC | 0.7 |
| GGGGCCACCAACGACAUUGACUCCUAGUUAUACCGAUUAGGACUUGUAGAUGCGUUGAUAUAAAUAGUGCCCAUGGAUC | 0.26 |
| GGGGCCACCAACGACAUUGAUCAACGAUCACCAUGAUACACAUGGAUCACGUAGUUGAUAUAAAUAGUGCCCAUGGAUC | 0.62 |
| GGGGCCACCAACGACAUUCACACAACGUAGGCUCGUGAGCCGAUCAGUGAUUAGUUGAUAUAAAUAGUGCCCAUGGAUC | 0.81 |
| GGGGCCACCAACGACAUUGUCGUAGGCAAGUGUACGAAUCUUUGCUGACCAGUGUUGAUAUAAAUAGUGCCCAUGGAUC | 2.67 |
| GGGGCCACCAACGACAUUGCGCUACGAUCAAAACACGUAGUAGUGCAACGAAUGUUGAUAUAAAUAGUGCCCAUGGAUC | 0.29 |
| GGGGCCACCAACGACAUUUCGACUUGUAGACGAUAUUCGUCGACUCGAAGAGCGUUGAUAUAAAUAGUGCCCAUGGAUC | 0.51 |
| GGGGCCACCAACGACAUUGAGCUACGGCUAAGCCGCUAUAGUCUUCAGGAAUCGUUGAUAUAAAUAGUGCCCAUGGAUC | 0.33 |
| GGGGCCACCAACGACAUUUUGUAGGUGUCAACUACCGACCGUCGUUUGCAUUAGUUGAUAUAAAUAGUGCCCAUGGAUC | 1.24 |
| GGGGCCACCAACGACAUUACAUACCGUAGGGCAGAUCGCCUGACUAGUAAUACGUUGAUAUAAAUAGUGCCCAUGGAUC | 0.24 |
| GGGGCCACCAACGACAUUAUCGACCAUAACGUAGCGGGCUUUCCCGUGAUCAGGUUGAUAUAAAUAGUGCCCAUGGAUC | 0.91 |
| GGGGCCACCAACGACAUUACGAACUUGUAGGCACGAAUACGCCGACCUCUAAUGUUGAUAUAAAUAGUGCCCAUGGAUC | 1.25 |
| GGGGCCACCAACGACAUUGUGACCCACCAUUAUAUGGUGACUAGUAGCGUGUUGUUGAUAUAAAUAGUGCCCAUGGAUC | 0.17 |
| GGGGCCACCAACGACAUUGACCAUGUAGGACUUAAAGUCUGACCACAAUGUGUGUUGAUAUAAAUAGUGCCCAUGGAUC | 0.6 |
| GGGGCCACCAACGACAUUUUGAUCAACACAACGUAGGUCUAUGCGACCGAUAGUUGAUAUAAAUAGUGCCCAUGGAUC | 2.02 |
| GGGGCCACCAACGACAUUGCACCUGUAGGCUAGGUCACUGGCUGACUGCAAUUGUUGAUAUAAAUAGUGCCCAUGGAUC | 0.47 |
| GGGGCCACCAACGACAUUACACUGUAGAGAAUACCCAAUUCUCGACUAGAUGCGUUGAUAUAAAUAGUGCCCAUGGAUC | 0.74 |
| GGGGCCACCAACGACAUUGCCGUAGGAAUUCGUCCUGAGUUCCGAUCAAUAGCGUUGAUAUAAAUAGUGCCCAUGGAUC | 0.74 |
| GGGGCCACCAACGACAUUCGUGUUGUAUCUGUUAUACAGCAUGUUAUUUGUGCGUUGAUAUAAAUAGUGCCCAUGGAUC | 3.72 |
